Compound activity from PubChem.
G9a inh: qHTS Assay for Inhibitors of Histone Lysine Methyltransferase G9a | Potency, µM (highest dose often 102 µM), for inactives: at the top dose activity, negative = inhibition, most hits filed as inhibitors | G9a H3K9 monomethylation, AlphaScreen, 2 h | 350,000 compounds, 8.8% hits | Histone-lysine N-methyltransferase EHMT2 (Homo sapiens), Q96KQ7 | AID 504332, 2011; note: % is set by controls: 0 for no effect and ±100 for the full control effect; nearly all actives have a fitted effect of over 75% in size
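AlphaScreen detection with an anti-monomethyl H3K9 antibody quantified product after a 2 h room-temperature reaction containing 500 nM biotinylated H3K9 peptide, 20 µM SAM and 20 nM enzyme, which had been preincubated 15 min with compound.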
HP1b chromo inh: HTS for Inhibitors of HP1-beta Chromodomain Interactions with Methylated Histone Tails | Potency, µM (series often up to 114 µM), inactives show at the top dose activity change, negative = inhibition, hits mostly inhibitors | AID 540317, 2011 | AlphaScreen HP1-beta / biotin-H3K9me3 peptide binding | Chromobox protein homolog 1 (Homo sapiens), P83916 | 390,000 compounds, 0.56% hits; note: nearly all actives have a fitted effect of over 70% in size
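AlphaScreen: HP1-beta (50 nM) preformed 30 min with biotin-H3(1-18)K9me3 peptide (50 nM) in PBS pH 7.4, 0.01% Tween-20. Compound added for 30 min at RT, then streptavidin donor/nickel chelate acceptor beads (10 ug/mL) for 30 min.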
BAZ2B block: qHTS Assay for Inhibitors of BAZ2B. 360,000 compounds, 4.4% hits. Potency, µM (doses to about 114 µM), without a hit: at the top dose activity change, negative = inhibition, actives largely listed as inhibitors. AID 504333, 2011. Bromodomain adjacent to zinc finger domain protein 2B (Homo sapiens), Q9UIF8. AlphaScreen BAZ2B-H3K14Ac peptide displacement; note: % is set by controls: 0 for no effect and ±100 for the full control effect; nearly all actives have a fitted effect of over 60% in size
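Compounds, titrated to a top concentration of 110 uM, were incubated 30 min at room temperature with preformed BAZ2B/acetyl-K14 H3 peptide complex (50 nM each). Proximity signal was measured by AlphaScreen after 20 min with beads.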
Sfp PPTase inh: qHTS Assay for Inhibitors of Bacillus subtilis Sfp phosphopantetheinyl transferase (PPTase). AID 1490, 2009. Biochemical Sfp PPTase activity, qHTS. Potency, µM, for the others: largest response in the series, negative = inhibition, hits mostly inhibitors. 310,000 compounds, 3.5% hits. 4'-phosphopantetheinyl transferase ffp (Bacillus subtilis), Q9F4F7;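 note: the enzyme is Sfp with the accession as filed and its product quenches rhodamine fluorescence; 0% = enzyme reaction without inhibitor and -100% = no enzyme wells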
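Reaction rates are the 30-min fluorescence difference (ex 525, em 598 nm) in wells containing 15 nM Sfp, 5 uM rhodamine-CoA and 12.5 uM BHQ-2-YbbR at pH 7.6 with 10 mM MgCl2.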
L3MBTL1 block: qHTS Assay for the Inhibitors of L3MBTL1; Lethal(3)malignant brain tumor-like protein 1 (Homo sapiens), Q9Y468; AlphaScreen L3MBTL1–H3K9me1 peptide binding; Potency, µM (series often up to 57.1 µM), for the others: top-dose activity, negative = inhibition, actives largely listed as inhibitors; 230,000 compounds, 0.66% hits; AID 485360, 2010; note: % is set by controls: 0 for no effect and ±100 for the full control effect; nearly all actives have a fitted effect of over 60% in size
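AlphaScreen assay: L3MBTL1 (50 nM final) was preincubated 30 min at room temperature with biotinylated H3(1-15)K9me1 peptide (75 nM final), then 30 min with library compounds; streptavidin donor and nickel chelate acceptor beads (10 ug/mL final) added, 30 min dark.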
JMJD2A Tudor inh: qHTS Assay for Inhibitors of JMJD2A-Tudor Domain; AlphaScreen JMJD2A-Tudor / H3K4me3 peptide binding; Potency, µM (top dose mostly 114 µM), inactives show at the top dose activity change, negative = inhibition, usual class: inhibitors; 390,000 compounds, 4.4% hits; AID 504339, 2011; note: % is set by controls: 0 for no effect and ±100 for the full control effect; nearly all actives have a fitted effect of over 50% in size
Target sequence (O75164 whole entry, looked up, the tested form may be a part): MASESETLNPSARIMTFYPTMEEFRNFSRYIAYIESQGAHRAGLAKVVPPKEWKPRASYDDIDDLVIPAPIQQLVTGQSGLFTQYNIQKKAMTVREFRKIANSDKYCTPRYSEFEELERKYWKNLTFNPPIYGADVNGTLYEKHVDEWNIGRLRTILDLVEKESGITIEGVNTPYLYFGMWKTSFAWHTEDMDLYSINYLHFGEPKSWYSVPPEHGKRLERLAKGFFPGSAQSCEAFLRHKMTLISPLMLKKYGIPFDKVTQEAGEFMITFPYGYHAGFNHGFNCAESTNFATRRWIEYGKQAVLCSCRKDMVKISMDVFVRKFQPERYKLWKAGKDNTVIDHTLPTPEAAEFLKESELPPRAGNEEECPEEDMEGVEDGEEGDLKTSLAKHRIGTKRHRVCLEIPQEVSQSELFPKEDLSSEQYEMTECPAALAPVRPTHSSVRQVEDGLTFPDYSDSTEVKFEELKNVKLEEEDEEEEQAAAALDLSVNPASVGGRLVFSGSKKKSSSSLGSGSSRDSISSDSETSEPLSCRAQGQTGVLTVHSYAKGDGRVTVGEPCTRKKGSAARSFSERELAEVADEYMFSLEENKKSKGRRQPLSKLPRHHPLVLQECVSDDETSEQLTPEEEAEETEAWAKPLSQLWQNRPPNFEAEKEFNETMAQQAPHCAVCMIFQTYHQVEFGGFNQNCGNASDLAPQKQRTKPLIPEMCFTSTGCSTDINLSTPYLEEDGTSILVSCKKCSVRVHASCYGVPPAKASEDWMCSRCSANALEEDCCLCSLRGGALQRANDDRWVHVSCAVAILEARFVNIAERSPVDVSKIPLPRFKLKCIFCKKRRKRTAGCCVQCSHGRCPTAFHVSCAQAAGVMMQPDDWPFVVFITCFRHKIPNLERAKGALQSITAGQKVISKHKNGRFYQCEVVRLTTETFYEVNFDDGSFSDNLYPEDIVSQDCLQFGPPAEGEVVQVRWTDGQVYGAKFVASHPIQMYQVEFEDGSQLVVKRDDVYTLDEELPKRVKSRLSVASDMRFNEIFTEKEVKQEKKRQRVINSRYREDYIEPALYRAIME
* hit, by the source's call; u = inconclusive; x = no result given; [ ] = another dose, or the depositor's remark. Compounds with a hit are over-represented: about 12% of the library has one in this group of screens. Calls come from the whole dose curve; as a rule, active = well fitted curve in the direction sought with a large enough effect; inconclusive = small, poorly fitted or top-dose-only effect, or another doubt; inactive = no such curve, though single readings can be large; an effect the other way counts as inactive or inconclusive. Potency is the fitted concentration of half-maximal effect.

SMILES | G9a inh | HP1b chromo inh | BAZ2B block | Sfp PPTase inh | L3MBTL1 block | JMJD2A Tudor inh
Cc1ccc(NC(=O)CSc2nnc(C)c(=O)[nH]2)cc1 | 4%[59 µM] | 56% | -23% | x | x | -9%
Cc1ccc(S(=O)(=O)N(C)c2ccc(C(=O)NCc3ccccn3)cc2)cc1 | -2% | 47% | -7% | 6% | 8% | -10%
COc1cc2c(cc1OC)CN(C(=O)CSc1nnc3scc(-c4ccccc4)n13)CC2 | 14µM* | 51% | -24% | 71µM* | -6% | -16%
Cc1ccnc(NCc2ccc(Cl)cc2)c1 | -10% | 27% | 5% | 7% | 0% | -1%
N#CCSc1nnc(-c2ccc(S(=O)(=O)N3CCOCC3)cc2)n1CC1CCCO1 (centres undefined) | -31% | 18% | 4% | 15% | 5% | 89µM*
O=C(NNc1nc2cc3c(cc2s1)OCO3)c1ccccc1 | 28µM* | 28% | -6% | u | -10% | -18%
O=S1(=O)C=C(Sc2nc3cc(Cl)ccc3o2)c2ccccc21 | 45µM* | -11% | -24% | u | -4% | u
CCN1C(=O)C(NC(C)=O)c2cc(Br)ccc21 (centres undefined) | -22%[59 µM] | 32% | 3% | 1% | 1% | -5%
CN(C)c1ccc(C=Nc2ccccc2)cc1 | 23%[59 µM] | 13% | 50%[57.1 µM] | 14% | 31% | -10%
NC(=O)c1ccc(N2CCCCC2)c(N2C(=O)C3CC=CCC3C2=O)c1 (centres undefined) | 1%[12.7 µM] | 22% | 50µM* | 7% | -1% | -5%
CCc1ccc(-c2cc(N)n(-c3ccccc3)n2)cc1 | 45µM* | u | x | 4% | x | u
COc1ccc2nc(SCC(N)=O)[nH]c2c1 | -25%[12.7 µM] | 36% | 4% | 7% | -3% | -2%
CC1CCN(C(=S)c2cn(Cc3cccc(F)c3)c3ccccc23)CC1 | -11%[59 µM] | -6%[57 µM] | u | -5% | -4% | -35%
COc1ccc(CNS(=O)(=O)c2ccc(C(=O)N(C)C)s2)cc1 | -4%[59 µM] | -8% | -3% | x | x | -9%
CCOc1ccc(NC(=O)c2ccc3c(c2)nnn3C2CCCC2)cc1 | 1%[59 µM] | 19% | -5% | x | x | -15%
COc1cc(/C=N/NC(=O)c2ccc3ccccc3c2)ccc1Oc1ccc([N+](=O)[O-])cn1 | 1.8µM* | 12% | -32% | 2% | -2% | 25µM*
COc1ccc(C(=O)c2ccc(OC)c(OC)c2)cc1OC | 99%[59 µM] | 22% | -30% | 16% | -3% | -3%
COCCN(C(=O)CSc1nnc(C)n1Cc1ccccc1)c1c(N)n(CC(C)C)c(=O)[nH]c1=O | 3% | -3% | -15% | 21% | -3% | 79µM*
COc1ccc(C2c3c(oc4ccc(Cl)cc4c3=O)C(=O)N2CCCN(C)C)cc1OC (centres undefined) | -3%[59 µM] | 31% | 0% | x | x | 4%
Cc1cccc(-c2cc(NC(=O)COc3ccccc3F)n(-c3ccccc3)n2)c1 | 4%[59 µM] | 29%[57 µM] | 7% | x | x | -3%
Cc1cccc2c1-c1sc(C(=O)NCCc3ccc(Cl)cc3)cc1CO2 | -2%[59 µM] | 1% | 2% | x | x | u
COc1cc2c(cc1OC)C1O[C@](CCCCN3C(=O)c4ccccc4C3=O)(C2)Oc2c1c(=O)oc1ccc(F)cc21 | u | x | 8.9µM* | -19% | x | x
Cc1ccc2c(c1)N(C(=O)N1CCC(C(=O)NCCc3ccc(Cl)cc3)CC1)CC(C)O2 (centres undefined) | -21%[59 µM] | 49% | -2% | x | x | -1%
O=c1cccccc1NN=C1CCCCC1 | x | 20% | u | u | x | u
COc1cc(/C=N/NC(=O)CC2(C)OCCO2)cc(Br)c1O | -36% | 25% | 4% | -4% | x | -7%
SMILES | G9a inh | HP1b chromo inh | BAZ2B block | Sfp PPTase inh | L3MBTL1 block | JMJD2A Tudor inh
COc1ccc(N2CCN(S(=O)(=O)c3ccc(-n4cnnn4)c(C)c3)CC2)cc1 | 7.1µM* | 21% | -12% | 0% | -3% | -17%
O=C(/C=C/c1ccccc1)N1CCCC1CO (centres undefined) | x | x | x | 12% | x | x
CCOC(=O)CC(=O)CSc1nc2nc(C)cc(C)n2n1 | u | 19% | 1% | 56µM* | x | -14%
CCCc1cc(C(=O)Nc2sc(C)c(C)c2C(=O)OCC)no1 | 10µM* | 7% | -1% | 16µM* | 1% | -14%
CCOC(=O)C1Nc2ccc(C)cc2C2C=CCC12 (centres undefined) | x | -16% | x | x | x | 56µM*
O=C1/C(=C\c2cc(Br)cc(Br)c2O)SC(=S)N1Cc1ccccc1 | -10%[2.33 µM] | 32µM* | 10µM* | 63µM* | x | 28µM*
Cc1ccccc1NC(=S)c1nc2ccccc2[nH]1 | 10%[59 µM] | 2% | 11µM* | 13% | u | u
CCc1nnc2c(N3CCN(c4cccc(C(F)(F)F)c4)CC3)nc3ccccc3n12 | -6%[59 µM] | 5% | -12% | x | x | -21%
COc1ccc(COC(=O)N/C=C/c2ccco2)cc1 | 50µM* | 24% | -28% | -10% | -13% | -3%
COc1ccc(Nc2c(-c3ccsc3)nc3nc(C)cc(C)n23)cc1 | -23%[59 µM] | 7% | u | x | x | -32%
Cc1[nH]n(-c2ccccc2)c(=O)c1/C=N/c1ccccn1 | -24% | 9% | u | 16% | 0% | -2%
CSc1ccc(-c2ccco2)nn1 | 32µM* | 32% | -22% | 32µM* | x | -3%
CCCC(c1nnnn1C1CCCC1)N1CCN(c2ccccc2F)CC1 (centres undefined) | 50µM* | 32% | -30% | 6% | -8% | -5%[11.4 µM]
CC(C)Sc1nc(N2CCCC2)c2c(c1C#N)CC(C)(C)OC2 | 5%[59 µM] | 76% | -5% | -22% | -1%[11.4 µM] | 11%
O=C(Nc1ccccc1)N1CCc2scc[n+]2-c2ccccc21 | -16%[59 µM] | -5% | -8% | u | 1% | -20%
CC(C)CC(=O)NC(=S)Nc1ccc(N2CCOCC2)c(Cl)c1 | 11µM* | 22% | -33% | 5% | -11% | -6%
O=c1c2cc3c(cc2nc2sc(Nc4ccccc4)nn12)OCO3 | 3%[59 µM] | 33% | -2% | x | x | 7%
